The list is not random: actives were taken first. Their share in the collection is about 9%.
G9a block: G9a (human) methyltransferase inhibition; Q96KQ7; G9a H3K9 monomethylation, AlphaScreen, 2 h; Potency, µM (doses to about 102 µM), for inactives: at the highest dose activity, negative = inhibition, hits mostly inhibitors; actives 8.8% (n = 350,000); note: % is set by controls: 0 for no effect and ±100 for the full control effect; nearly all actives have a fitted effect of over 75% in size
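Step 1: enzyme (final 20 nM) with compound, 15 min RT. Step 2: substrate peptide 500 nM and SAM 20 uM, 2 h RT. Step 3: anti-H3K9me1 antibody and AlphaScreen beads, 10 min, then plate read.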
HP1b binding inh: inhibitors of HP1-beta chromodomain binding to methylated histone tails | actives 0.56% (n = 390,000) | Potency, µM (titrated, usually from 114 µM), without a hit: at the top dose activity change, negative = inhibition, usual class: inhibitors | AID 540317 | AlphaScreen HP1-beta / biotin-H3K9me3 peptide binding | P83916; note: nearly all actives have a fitted effect of over 70% in size
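Compound inhibition of the preformed complex between 50 nM HP1-beta and 50 nM biotinylated H3K9me3 peptide was read by AlphaScreen. Buffer was PBS pH 7.4 with 0.01% Tween-20. Incubations ran 30 min at room temperature, with 10 ug/mL donor/acceptor beads.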
PLK1 PBD block: blocks phosphopeptide binding to human PLK1 polo-box domain; actives 2.8% (n = 360,000); Plk1 PBD binding of FITC phosphopeptide, fluorescence polarization; P53350; Potency, µM, for the others: max response, negative = inhibition, hits mostly inhibitors; note: series mostly up to about 57 µM; % is set by controls: 0 for no effect and ±100 for the full control effect; nearly all actives have a fitted effect of over 65% in size
ALOX12 inh: ALOX12 (human) lipoxygenase inhibition | actives 1.1% (n = 580,000) | purified 12hLO, xylenol orange hydroperoxide absorbance | AID 1671190 | P18054 | Potency, µM (series often up to 108 µM), for the others: at the top dose activity change, negative = inhibition, hits mostly inhibitors; note: % is set by controls: 0 for no effect and ±100 for the full control effect
Target sequence (P18054 whole entry, looked up): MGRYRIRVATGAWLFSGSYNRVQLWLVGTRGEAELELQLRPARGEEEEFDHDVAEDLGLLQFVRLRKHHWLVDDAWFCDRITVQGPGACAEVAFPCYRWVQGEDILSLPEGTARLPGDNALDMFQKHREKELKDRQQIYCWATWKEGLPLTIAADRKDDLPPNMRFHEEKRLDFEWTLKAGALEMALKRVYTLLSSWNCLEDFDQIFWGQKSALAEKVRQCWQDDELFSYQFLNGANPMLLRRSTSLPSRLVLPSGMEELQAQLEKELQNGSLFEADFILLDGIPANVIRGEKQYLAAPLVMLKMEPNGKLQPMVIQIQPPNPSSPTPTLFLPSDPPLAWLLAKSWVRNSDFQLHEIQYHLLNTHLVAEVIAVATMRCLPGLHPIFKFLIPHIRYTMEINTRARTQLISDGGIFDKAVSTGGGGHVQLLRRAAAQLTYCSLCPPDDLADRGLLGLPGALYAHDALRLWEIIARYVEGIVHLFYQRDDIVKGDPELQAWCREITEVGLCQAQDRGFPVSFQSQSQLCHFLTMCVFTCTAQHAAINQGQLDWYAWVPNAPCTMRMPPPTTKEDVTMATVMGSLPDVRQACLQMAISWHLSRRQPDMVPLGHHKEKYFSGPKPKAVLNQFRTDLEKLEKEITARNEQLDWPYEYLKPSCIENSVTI
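Hydroperoxide product was detected by ferrous iron/xylenol orange as the 573 to 405 nm absorbance ratio. Arachidonic acid at 40 uM (final) was turned over for 30 min at room temperature by 150 nM human 12hLO, pH 7.0 Hepes buffer, after 15 min compound preincubation.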
BAZ2B inh: blocks human BAZ2B. Q9UIF8. Potency, µM (titrated, usually from 114 µM), inactives show at the top dose activity change, negative = inhibition, usual class: inhibitors. AID 504333. AlphaScreen BAZ2B-H3K14Ac peptide displacement. actives 4.4% (n = 360,000); note: % is set by controls: 0 for no effect and ±100 for the full control effect; nearly all actives have a fitted effect of over 60% in size
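AlphaScreen displacement of biotin-H3(5-23)K14Ac peptide (50 nM final) from BAZ2B (50 nM final) in PBS pH 7.4, 0.01% Tween-20; complex preformed 30 min RT, then compounds (top 110 uM) 30 min RT, beads 20 min dark.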
JMJD2A Tudor: inhibitors of human JMJD2A Tudor domain; AlphaScreen JMJD2A-Tudor / H3K4me3 peptide binding; Potency, µM (highest dose often 114 µM), for inactives: top-dose activity change, negative = inhibition, usual class: inhibitors; O75164; actives 4.4% (n = 390,000); AID 504339; note: % is set by controls: 0 for no effect and ±100 for the full control effect; nearly all actives have a fitted effect of over 50% in size
Active calls of the source: *; ? = inconclusive; nt = no result given; ! = not active in a repeat; [ ] = dose if it differs, or a comment. Calls come from the whole dose curve; as a rule, active = well fitted curve in the direction sought with a large enough effect; inconclusive = small, poorly fitted or top-dose-only effect, or another doubt; inactive = no such curve, though single readings can be large; an effect the other way counts as inactive or inconclusive. Potency is the fitted concentration of half-maximal effect.

SMILES | G9a block | HP1b binding inh | PLK1 PBD block | ALOX12 inh | BAZ2B inh | JMJD2A Tudor
Cc1cccc(C(=O)NNC(=S)NC(=O)c2ccc(C(C)(C)C)cc2)c1 | nt | nt | nt | 18µM* | nt | nt
CC(=O)Nc1ccc(Sc2ncnc3scc(-c4ccccc4)c23)cc1 | ? | 12% | 6.7µM* | -26% | ? | -25%[57.1 µM]
CCOc1ccccc1N1CC(c2nc3ccccc3n2CCCCOc2cc(C)ccc2C)CC1=O (stereo not given) | -37%[59 µM] | 21% | nt | ? | -37% | ?
Cn1cnc2c1c(=O)n(CCCSc1nnc(-c3ccccc3F)o1)c(=O)n2C | nt | nt | nt | 44% | nt | nt
Cc1occc1-c1nnc(SCc2cc(=O)n3cc(Br)ccc3n2)n1C | -25%[59 µM] | 14% | -8% | -18% | 56µM* | ?
CC(Sc1ncnc2sc(-c3ccccc3)cc12)C(N)=O (stereo not given) | nt | 26% | -7% | -16% | 79µM* | -21%
O=C(CC12CC3CC(CC(C3)C1)C2)NC(=S)NCc1ccco1 | -46% | -10% | -18% | 28µM* | -23% | -29%
O=C(NC1CCSc2ccccc21)c1cc([N+](=O)[O-])ccc1N1CCOCC1 (stereo not given) | 56µM* | -12% | -6% | -14% | -29% | -21%
COc1cc(NC(=O)CCCNC(=O)Cn2cnc3sc4c(c3c2=O)CCCC4)cc(OC)c1OC | 30% | 47% | -11% | -12% | 6% | -5%
Nc1nc(N)c2cc(Sc3ccc(Cl)cc3)ccc2n1 | nt | nt | -5% | ? | nt | nt
Cc1cc(C)c(C)c(OCCOCCNCc2ccccc2)c1 | ? | -17% | -2% | ? | ? | 79µM*
O=C(NCc1ccc(Cl)cc1)C1CCN(S(=O)(=O)c2cc([N+](=O)[O-])ccc2Cl)CC1 | 45µM* | 18% | 2% | -28% | 9% | 3%
CNC(=O)c1sc(Nc2cc(C)ccc2C)nc1C | 0% | ? | -29% | ? | -20% | -27%
CC(C)c1nnc(NC(=O)c2nc(S(=O)(=O)Cc3ccccc3)ncc2Cl)s1 | 8.9µM* | 4%[57 µM] | ? | ? | 50µM*! | -25%
O=S(=O)(NC1CC1)c1ccc(S(=O)(=O)N(Cc2ccccn2)C2CCCC2)cc1 | -6%[12.7 µM] | 26% | -3% | -10% | -4% | -8%
CC1CCCCN1C(=O)CSc1nnc2ccccn12 (stereo not given) | nt | 18% | -11% | 235% | nt | -7%
O=C(c1cccc(Cl)c1)N1CCC2(CC1)NC(=O)N(c1ccccc1Cl)N2 | nt | nt | nt | 1.6µM* | nt | nt
COCCCNc1nc2nonc2nc1N1C[C@H]2CC[C@H]1C2 | nt | 3% | -13% | 8% | 9% | -15%
COCCn1c(N)c(Sc2ccccc2)c(=O)[nH]c1=O | -3% | -20% | -19% | -5% | 10% | -15%
CCN1CCN(C(=O)/C=C/c2ccc(C)o2)CC1 | 10µM* | 15% | -12% | -31% | 11% | -12%
CNC(=S)N/N=C/c1c(C)nn(-c2ccccc2)c1Cl | -27%[2.33 µM] | 29% | -3% | 17% | 22% | -4%
CC(N)=O | 0.79µM* | nt | nt | -8% | nt | nt
CC(C)C(=O)Nc1cccc(NC(=O)c2ccc(Cl)cc2Cl)c1 | 15%[59 µM] | 13% | -17% | -4% | -2% | -4%
COCCNC(=O)Cn1nc2c(cc1=O)CCCC2 | nt | nt | nt | 20% | nt | nt
O=C1c2cccc3cccc(c23)C(=O)N1CCN1CCN(CC(O)COc2ccccc2)CC1 (stereo not given) | 4%[59 µM] | 33% | 77% | -16% | -25% | -14%
SMILES | G9a block | HP1b binding inh | PLK1 PBD block | ALOX12 inh | BAZ2B inh | JMJD2A Tudor
COc1ccc(Cc2nnc(NC(=O)c3c(-c4ccccc4)noc3C)s2)cc1 | ? | 30% | -16% | 32% | ? | -26%
CCCn1c(=S)[nH]c2ccccc2c1=O | -44% | 11% | -17% | 9% | -17% | -5%
CC(C)C(=O)NC(NCc1ccccc1)C(Cl)(Cl)Cl (stereo not given) | nt | nt | nt | 21% | nt | nt
S=C1NC2=C(CCc3ccccc32)C(c2ccc(Cl)cc2)N1 (stereo not given) | nt | nt | nt | 28µM* | nt | nt
Cc1ccc(N=N/C(=C\O)C(=O)c2ccc(Cl)cc2)cc1 | 25µM* | ? | 24µM* | ? | 11µM* | -35%[11.4 µM]
CN1CCc2c(sc3c2C(=O)NC(c2ccc(C(C)(C)C)cc2)N3)C1 (stereo not given) | 8.9µM* | 7% | nt | 225% | -17% | ?
CCOC(=O)C(C)Oc1ccc2c(=O)c(Oc3ccccc3OCC)coc2c1 (stereo not given) | nt | nt | nt | -1% | nt | nt
C(=N\n1cnnc1)/c1ccc(N2CCOCC2)cc1 | 17%[59 µM] | 40% | -7% | -21% | nt | -10%
CCc1ccccc1NC1=NCC(=O)N1C1CCCC1 | nt | -4% | 30µM* | -17% | ? | -20%
Oc1c(Cl)cc(Cl)cc1C=Nc1ccccc1N1CCCC1 | 10µM* | nt | nt | nt | 45µM* | nt
Cc1nc(NC(C)c2ccccc2)sc1C(=O)Nc1ccccc1 (stereo not given) | -40% | 4% | 24µM* | -13% | ? | -22%
Cc1cc(/C=C(\C#N)C(=O)O)c(C)n1-c1ccc(Br)cc1 | 71µM* | -19% | 34µM* | -26% | ? | -14%[11.4 µM]
O=C(CN1CC[n+]2c(-c3cccs3)csc21)c1ccc(-c2ccccc2)cc1 | nt | 15% | -8% | ? | -28% | -24%
COc1ccc(/C=N/NC(=O)c2cc(-c3cccn3C)n[nH]2)cc1OC | 79µM* | ? | -23% | -3% | 50µM* | -12%[57.1 µM]
Cc1oc(-c2ccc(Cl)cc2)cc1-c1nn2c(-c3ccco3)nnc2s1 | ? | nt | nt | nt | 35µM* | nt
O=C1NC2(CCN(Cc3ccsc3)CC2)COc2ccccc21 | nt | nt | nt | 45µM* | nt | nt
Nc1ccn(-c2ccc(Cl)cc2)c(=O)c1 | 0% | 6% | -3% | 62% | 5% | -9%
CCN(CC)C(=O)Cn1cc(C(=O)C(=O)NCCCn2ccnc2)c2ccccc21 | -28% | 4% | -14% | -3% | 0% | -10%
CC(=O)NS(=O)(=O)c1cccnc1Nc1ccc(Cl)c(Cl)c1 | ? | -2% | 9.5µM* | -50% | -5% | -3%[11.4 µM]
CCN(CC)S(=O)(=O)c1ccc(N2CCOCC2)c(NS(=O)(=O)c2cccs2)c1 | 4%[2.33 µM] | 41% | -3% | 5% | 12% | 1%

Source: PubChem (National Center for Advancing Translational Sciences (NCATS))
